Hits are enriched below; roughly 17% of the tested compounds scored in any of these assays.
HT1080 IDH1KD tx: qHTS for induction of synthetic lethality in tumor cells producing 2HG: qHTS for the HT-1080-IDH1KD cell line | Potency, µM (top dose mostly 46.1 µM), inactives show at the top dose activity, negative = toxicity, actives largely listed as cytotoxic | HT-1080 IDH1 knockdown viability, ATP luminescence, 48 h | 360,000 tested, 2% active | AID 686971, 2013;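 note: 0% = DMSO wells and -100% = cell-free medium wells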
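Using the IDH1-knockdown HT-1080 line run in the same batch and compound series as the NT line, viability after 48 h at 37 °C was determined by CellTiter-Glo luminescence and expressed as % activity.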
TGFb SMAD3 inh: qHTS for Inhibitors of TGF-b; Potency, µM (series often up to 46.1 µM), for the others: at the top dose activity, negative = inhibition, hits mostly inhibitors; HepG2 CAGA-GFP TGF-b/SMAD3 reporter, GFP fluorescence, 18 h; TGF-beta stimulated, 500 pg/mL final; 410,000 tested, 1.2% active; note: % is set by controls: 0 for no effect and ±100 for the full control effect; nearly all actives have a fitted effect of over 65% in size
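Cell-based qHTS in HEPG2 carrying a CAGA-GFP Smad reporter; compounds added before 500 pg/mL final TGF-beta, 18 h incubation at 37 degrees C, GFP fluorescence quantified per cell by imaging cytometry.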
HT1080-NT tox: qHTS for induction of synthetic lethality in tumor cells producing 2HG: qHTS for the HT-1080-NT fibrosarcoma cell line; HT-1080-NT fibrosarcoma viability, CellTiter-Glo ATP luminescence, 48 h; Potency, µM (top dose mostly 46.1 µM), without a hit: at the highest dose activity, negative = less viability, most hits filed as cytotoxic; 360,000 tested, 1.6% active; AID 686970, 2013;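 note: NT is the 2HG producing partner of a matched IDH1 knockdown line; 0% = DMSO-treated cells and -100% = media-only wells without cells; nearly all actives have a fitted effect of over 55% in size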
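Toxicity toward the 2HG-producing NT line was scored as %Activity, normalised to DMSO and no-cell wells, from CellTiter-Glo luminescence after 48 hours' treatment.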
TDP1 cell noCPT: qHTS for Inhibitors of human tyrosyl-DNA phosphodiesterase 1 (TDP1): qHTS in cells in absence of CPT | DT40 Tdp1-/- hTDP1 cells, no CPT, ATP luminescence, 48 h | Potency, µM (series often up to 46.2 µM), without a hit: at the highest dose activity change, negative = growth inhibition, actives largely listed as inhibitors | 420,000 tested, 15% active; note: % is set by controls: 0 for no effect and ±100 for the full control effect; nearly all actives have a fitted effect of over 55% in size
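Growth kinetics read by CellTiter-Glo luminescence after ≥48 hr at 37 °C. Cells: DT40 Tdp1-/- stably carrying human TDP1, 400 per well, compound exposure in the absence of CPT (DMSO vehicle).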
DT40 TDP1 CPT: qHTS for Inhibitors of human tyrosyl-DNA phosphodiesterase 1 (TDP1): qHTS in cells in presence of CPT. 420,000 tested, 12% active. Potency, µM (highest dose often 46.2 µM), for inactives: top-dose activity change, negative = growth inhibition, actives largely listed as inhibitors. chicken DT40 Tdp1-/-;hTDP1 cells + 20 nM CPT, ATP luminescence, 48 h. AID 686979, 2013; note: % is set by controls: 0 for no effect and ±100 for the full control effect; nearly all actives have a fitted effect of over 55% in size
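Chicken DT40 Tdp1-/- cells complemented with human TDP1, 400 cells/well, exposed to compounds plus 20 nM camptothecin for at least 48 h at 37 C; viability read as ATP content by CellTiter-Glo luminescence.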
HepG2 tox: qHTS for Inhibitors of TGF-b: Cytotox Counterscreen; HepG2 CAGA-GFP viability, ATP luminescence, 18 h; Potency, µM (highest dose often 46.1 µM), for inactives: at the highest dose activity change, negative = cytotoxicity, hits mostly cytotoxic; 410,000 tested, 0.76% active
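CellTiter-Glo luminescence gave cytotoxicity after 18 hours at 37 degrees C. The cells were HepG2 CAGA-GFP in 1% FBS DMEM, stimulated with 500 pg/mL TGF-beta after compound addition. %Activity was normalised to no-cell wells (complete cell-killing) and DMSO (no toxicity), and curves were fitted and classified.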
* hit, by the source's call; ? = inconclusive; . = not tested or not shown; [ ] = another dose, or the depositor's remark. Calls come from the whole dose curve; as a rule, active = well fitted curve in the direction sought with a large enough effect; inconclusive = small, poorly fitted or top-dose-only effect, or another doubt; inactive = no such curve, though single readings can be large; an effect the other way counts as inactive or inconclusive. Potency is the fitted concentration of half-maximal effect.

SMILES	HT1080 IDH1KD tx	TGFb SMAD3 inh	HT1080-NT tox	TDP1 cell noCPT	DT40 TDP1 CPT	HepG2 tox
O=C(NC1CCCCC1)c1ccc(Cn2c(SCc3ccccc3F)nc3cccnc32)cc1	.	?	.	16µM*	?	-52%
CCCCNCCOCCOc1ccc(Cl)cc1Br	?	7%	?	33µM*	21µM*	-4%
COc1ccc(-c2noc(CCCC(=O)NCC3CCCO3)n2)cc1 (configuration not stated)	-12%	-29%	-9%	?	-10%	-12%
Cn1c(SCc2nnc(-c3ccc(F)cc3)o2)nnc1C1COc2ccccc2O1 (configuration not stated)	-9%	-24%	-16%	?	-27%	0%
O=C(COC(=O)c1ccc(F)c([N+](=O)[O-])c1)NC(=O)NCc1ccccc1	-17%	?	-18%	?	21µM*	-43%
CCCCN(CC)CCCNC(=S)Nc1ccc2nc(N3CCN(CC)CC3)cc(C)c2c1	?	-1%	16µM*	16µM*	?	-34%
CC(=O)Nc1ccc(Oc2cnc3ccccc3n2)cc1	2.6µM*	-8%	2.3µM*	?	?	-1%
COC(=O)c1ccc(Cl)cc1NC(=O)N1CC=C(c2c[nH]c3ccccc23)CC1	.	81%	.	?	15µM*	-34%
CCC1CCCCN1C(=O)CSc1nc2c([nH]c3ccccc32)c(=O)n1-c1cccc(OC)c1 (configuration not stated)	.	?	.	26µM*	?	-27%
COc1ccc(C(=O)C[n+]2ccccc2C)cc1	-1%	-11%	-6%	21µM*	16µM*	-5%
C=CCN=C(NC#N)SCC(=O)c1cccc(OC)c1	?	?	-22%	-23%	-19%	-18%
O=C(Nc1ccc(NS(=O)(=O)c2ccccc2)c(Cl)c1)c1ccccc1	-14%	12%	-9%	-19%	-12%	-8%
COc1ccc(NC(=O)N(C)C[C@H]2OCCCC[C@H](C)Oc3ccc(NS(=O)(=O)c4cn(C)cn4)cc3C(=O)N([C@H](C)CO)C[C@@H]2C)cc1	3%	5%	5%	13%	10%	1%
Cc1ncc(CO)c2c1Oc1nc(-c3ccccc3)nc(SCC(=O)Nc3cccc(O)c3)c1C2	7%	13µM*	-19%	26µM*	?	-39%
Cc1cc(=O)oc2c(C)c(OC(C)C(=O)NCC(O)c3ccccc3)ccc12 (configuration not stated)	6%	-2%	-3%	8%	-10%	-2%
Brc1ccc(N/N=C(/N=Nc2nn[nH]n2)c2ccccc2)cc1	2.9µM*	?	?	2.6µM*	2.9µM*	4%
CC(C(=O)NC1(C#N)CCCCC1)N(C)CC(=O)Nc1ccc(Cl)c(Cl)c1 (configuration not stated)	-1%	?	-20%	18µM*	?	-30%
COc1ccc2cc(-c3[nH]ncc3CN3CCCC3c3nonc3C)ccc2c1 (configuration not stated)	?	?	-19%	23µM*	?	-2%
C[C@H](CO)N1C[C@H](C)[C@H](CN(C)Cc2cccc(O)c2)OCc2ccccc2-c2c(n(C)c3ccccc23)C1=O	?	?	?	?	?	-109%
CCC(=O)Nc1cccc(-c2nnc(-c3ccccc3)o2)c1	-9%	11%	-3%	21µM*	21µM*	27%
CCOc1ccc(S(=O)(=O)Nc2cccc(Cl)c2)cc1	-4%[9.24 µM]	-30%	?	?	23µM*	-8%
OC[C@@H]1CN(Cc2ccc(Cl)cc2)C[C@H](n2cnc3c(NC4CC4)ncnc32)O1	2%	-7%	?	-26%	?	-3%
C[N+]1(CC(=O)c2ccc(Cl)cc2)CCOCC1	.	11%	.	-11%	4%	5%
CC1=C(C(=O)Nc2ccc(C)cc2C)C(c2ccc[nH]2)n2ncnc2N1 (configuration not stated)	.	-13%	.	0%	4%	1%
CCCCc1nnc(NC(=O)c2ccccc2OCc2c(C)noc2C)s1	3%	3%	0%	23µM*	16µM*	5%
SMILES	HT1080 IDH1KD tx	TGFb SMAD3 inh	HT1080-NT tox	TDP1 cell noCPT	DT40 TDP1 CPT	HepG2 tox
CC(=O)c1ccc(N2C(=NC(=O)CCC3CCCC3)SC3CS(=O)(=O)CC32)cc1 (configuration not stated)	12%	0%	6%	?	-25%	2%
Cc1cccc(C)c1-n1nnnc1C1c2ccccc2C(=O)N1C1CC1 (configuration not stated)	?	.	17%	-3%	8%	.
CS(=O)(=O)N(CC(=O)N1CCN(c2ccc(F)cc2)CC1)c1ccc(F)c(Cl)c1	-21%	0%	-12%	?	?	-28%
CCC1(O)CC2CN(CCc3c([nH]c4ccccc34)C(C(=O)OC)(c3cc4c(cc3OC)N(C=O)C3C(O)(C(=O)OC)C(OC(C)=O)C5(CC)C=CCN6CCC43C65)C2)C1 (configuration not stated)	?	?	0.0058µM*	0.15µM*	0.092µM*	-4%
COc1ccc(CCNS(=O)(=O)c2ccc(N3CCCCS3(=O)=O)cc2)cc1	.	?	.	21µM*	23µM*	-12%
CCc1ccc(S(=O)(=O)NCc2cn3ccsc3n2)s1	-1%	-5%	8%	?	-24%	-37%
C=CCNc1nc(-c2ccccc2)c(C(=O)OCC)cc1C#N	?	0%	?	10µM*	?	-4%
CN(c1ccc(Cl)cc1)S(=O)(=O)c1nnc(NC(=O)C(C)(C)C)s1	10%	-18%	2%	2%	-18%	-17%
COc1cc(/C=N/NC(=O)c2cccc(S(=O)(=O)N3CCCC3)c2)cc(OC)c1O	2%	-10%	-2%	?	-21%	-17%
COc1ccc(C(=O)C[C@@H]2OC[C@H](C)N2S(=O)(=O)c2ccc(C)cc2)cc1OC	-5%	.	0%	18µM*	?	.
Cc1nc2sccn2c(=O)c1S(=O)(=O)Nc1cc(C(F)(F)F)ccc1Cl	.	29%	.	-27%	-5%	-11%
CCOC(=O)c1sc2nc(C)nc(Nc3ccccc3)c2c1C	10%	10%	?	-18%	-8%	-2%
CC(=O)Nc1nonc1-c1nc2ccccc2n1Cc1ccccc1	12µM*	39%	16µM*	?	?	4%
COc1ccc(-c2nc3ncccn3c2Nc2ccccc2)cc1	0%	0%	0%	?	-2%	-11%
Clc1ccccc1-c1cc2nc(NCc3ccco3)ccn2n1	-7%	9%	0%	?	?	-22%
